The structures appear in SMILES notation. Among all 370,000 compounds or so, about 6,800 (1.8%) were called active.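 How the source made its calls: active means activation above a cutoff set at the mean of all screened compounds plus 3 SD (cut at about 10% in these data); inactive means the rest.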 This excerpt belongs to a sample that is enriched for actives.

The experiment concerns Nuclear hormone receptor DAF-12 (Heterodera glycines), GAL4 fusion. Description: hgDAF-12 GAL4 fusion reporter activation – cell-based, luminescence, HEK293, UAS-luciferase, primary screen (AID 687014).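 Further: 0% = DMSO wells and 100% = sodium butyrate wells.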 The conditions noted are these: HEK293 GAL4-hgDAF12 UAS-luciferase reporter, agonist luminescence; at 6.8 µM; hits give high values; normalized to butyrate control.
Take `CC(C)(C)c1csc(NC2=NS(=O)(=O)c3ccccc32)n1`: the activation is 19.4% (active).
`Oc1ccccc1-c1cc(-c2ccc(Cl)cc2)n[nH]1`: the activation is 20.1% (active).
With `O=C(Nc1cc(F)cc(F)c1)OC1CCC12CCC(c1ccccc1)CC2` (configuration not stated), the activation is 2.34% (inactive).
In the case of `C#CCNC(=O)C[C@H]1C[C@@]2(C(=O)OC)C(=C[C@H](C(C)C)O[C@@H]2C2CC2)N(Cc2ccco2)C1=O`, the activation was 0.97% (inactive).
For the molecule `COC(=O)C(C(=O)OC)c1ccccc1NS(=O)(=O)c1cccc2ccccc12`, the activation is -2.1% (inactive).
For the molecule `CC(C)Oc1ccc(/C=C(\NC(=O)/C=C/c2ccco2)C(=O)NCCc2nc3ccccc3[nH]2)cc1`, the activation is -4.59% (inactive).
Under `COc1ccc(-n2c(SCC(=O)Nc3ccc4c(c3)OCCO4)nnc2-c2ccc(Cl)cc2)cc1` stands -1.31% (inactive); under `CCOc1ccc(N(CC(=O)Nc2c(C)n(C)n(-c3ccccc3)c2=O)S(=O)(=O)c2ccc(Cl)s2)cc1`, 8.38% (inactive).
Under `CC(C)C(=O)NCc1cc(-c2ccc(Cl)cc2)no1` stands -0.54% (inactive); under `COc1ccc(-c2cn3ccsc3n2)cc1`, 14.1% (active); under `COc1ccc(-n2c(C)nn(CC3CC3)c2=O)cc1`, -0.88% (inactive).
In the case of `O=[N+]([O-])c1ccc2oc(-c3cccc(O)c3)nc2c1`, the activation is 19.1% (active).
The same measure for `Cc1cc(C)nc(NC(=S)N2CCN(c3ccc(C(F)(F)F)cn3)CC2)c1`: -6.42% (inactive); for `COC(=O)[C@]12C[C@H](CC(=O)NCCc3ccccc3OC)C(=O)N(Cc3ccccc3)C1=C[C@H](C(C)C)O[C@@H]2C1CC1`: -1.92% (inactive).
As to `Cn1c(NC(=O)c2ccccc2)nc2ccccc21`, the activation was 15.2% (active).
The same measure for `COc1ccc(-c2ccc3c(n2)CCCN3S(=O)(=O)c2ccc(C)cc2)cc1`: 1.42% (inactive).
In the case of `Nc1c(C(=O)Nc2ccc3c(c2)OCCO3)nnn1Cc1ccccc1`, the activation was 11.1% (active).
Under `O=C(NC(CC(=O)N1CCN(c2ccccc2)CC1)c1ccccc1)c1ccccc1Cl` (configuration not stated) stands -0.02% (inactive); under `Cc1ccc(C(=O)NNC2=Nc3cc([N+](=O)[O-])ccc3OC2)cc1`, 4.07% (inactive); under `O=C(NCCC1=CCCCC1)C1CCN(S(=O)(=O)c2ccc(Cl)s2)CC1`, -1.78% (inactive).
In the case of `Cn1c(N)c(C(=O)COC(=O)c2ccccc2NCc2ccco2)c(=O)n(C)c1=O`, the activation is -0.34% (inactive).
The same measure for `COc1cc(/C=C/C(=O)OCC(=O)NCCCc2ccccc2)ccc1O`: -1.55% (inactive).
The same measure for `N#CC1(Nc2ccc(-c3ccc(Cl)cc3)cc2)CCCC1`: 13.3% (active); for `Cc1nc(N2CCCCC2)sc1C=O`: 1.15% (inactive); for `Cc1cc(NS(=O)(=O)c2ccc(NC(=O)CSc3nnc(-c4ccc(C(C)(C)C)cc4)n3Cc3ccco3)cc2)nc(C)n1`: 0.44% (inactive).
In the case of `COC(=O)[C@]12C[C@H](CC(=O)NCCCN3CCCC3=O)C(=O)N(CCc3ccc(OC)c(OC)c3)C1=C[C@H](COCc1ccccc1)O[C@@H]2C`, the activation is 4.36% (inactive).
For `CCC(C)(C)C1CCC(=NNC(=O)c2ccc(Br)o2)CC1` (configuration not stated), the activation was 7.56% (inactive).
The same measure for `Cc1ccc2cc(/C=N/Nc3ccc(C(=O)O)cc3)c(Cl)nc2c1`: 11.9% (active); for `CCOc1ccc(NC(=O)C2CCCN(C(=O)Nc3ccccc3)C2)cc1` (configuration not stated): 1.89% (inactive); for `CN(CC(=O)Nc1ccc(Cl)cc1)C(=O)c1ccc(COc2ccccc2)cc1`: 0.13% (inactive).
On to `COC(=O)[C@]12C[C@H](CC(=O)NCc3ccccc3)C(=O)N(CCC3=CCCCC3)C1=C[C@H](C(C)C)O[C@@H]2C1CC1`, for which the activation was 2% (inactive).
`Cc1ccc(SCCC(=O)NC(C(C)C)C(C)C)cc1`: the activation was -2.93% (inactive).
The same measure for `COc1cccc(-c2nnc(N(C)C(=O)c3ccno3)s2)c1`: 3.08% (inactive); for `O=C(NN=Cc1ccco1)C(=O)Nc1ccc(Cl)c([N+](=O)[O-])c1`: -2.99% (inactive); for `Cc1ccc(S(=O)(=O)NCc2cn3ccsc3n2)c(C)c1`: -0.36% (inactive).
Under `CN(C(=O)COC(=O)c1cc(=O)[nH]c2ccccc12)C1CCCCC1` stands 6.7% (inactive); under `O=C(NCCOc1ccccc1)c1ccccc1F`, 15% (active); under `CCN(c1ccccc1)S(=O)(=O)c1cc(C(=O)NCc2ccccn2)ccc1C`, 0.44% (inactive).
Consider `COC(=O)[C@]12C[C@H](CC(=O)NCCc3ccccc3OC)C(=O)N(Cc3ccco3)C1=C[C@H](C(C)C)O[C@@H]2C1CC1`, for which the activation is 1.21% (inactive).
Under `O=C1C2C3C=CC(C4CC34)C2C(=O)N1/N=C/c1ccc(-c2ccccc2[N+](=O)[O-])o1` (configuration not stated) stands -3.65% (inactive); under `O=C(O)c1cccc(N=NN2CCCCCC2)c1`, 12.7% (active).
Under `C[C@@H]1ON(C)[C@H]2C[C@H]3c4cc(N5CCOCC5)ccc4CCN3C[C@@H]12` stands -4.54% (inactive).
Under `CCOc1cc(/C=N/O)ccc1OCc1ccccc1F` stands 1.1% (inactive); under `O=C(CSc1cccc[n+]1[O-])NCCCc1ccccc1`, 1.17% (inactive).
Regarding `CCCOc1ccc(Oc2c(Cl)cnn(Cc3cccc4ccccc34)c2=O)cc1`, the activation is -0.9% (inactive).
Under `N[C@@H](Cc1ccccc1)C(=O)N1CCC[C@@H]1C(=O)N1CCC2CCN(S(=O)(=O)c3ccccc3)CC21` (some centres not stated) stands 2.75% (inactive).
As for `CC(=O)N1Cc2cc(C(=O)NCc3cccc(F)c3)nc(-c3cccc(C4=CCCC4)c3)c2[C@H]1CCO`, the activation was -1.83% (inactive).
Take `N#Cc1ccc(C2N=C(c3ccccc3)NO2)cc1` (configuration not stated): the activation was 9.37% (inactive).
Take `CC(=O)Nc1cnc(-c2ccc(O)cc2C)cn1`: the activation was 0.71% (inactive).
The same measure for `CCOc1ccc(N2CC(C(=O)NCc3ccccn3)CC2=O)cc1` (configuration not stated): -1.47% (inactive); for `Cc1cc(NC(=O)Nc2ccccc2[N+](=O)[O-])no1`: 4.97% (inactive).
The same measure for `Cc1cc(O)c(NC(=O)c2ccc(C)c([N+](=O)[O-])c2)cc1C`: 14.1% (active); for `CCC(C)(C)NC(=O)C(c1ccc(O)cc1)N(C(=O)Cn1nnc2ccccc21)c1ccc(NC(C)=O)cc1` (configuration not stated): -2.76% (inactive).
Under `C=CCN1C(=O)[C@@H](CC(=O)NCCCOCCCC)[C@]2(C(=O)OCC)CCCCC/C=C/12` stands -2.8% (inactive); under `COCCNC(=S)N(C)[C@H]1C[C@H]2c3[nH]c4ccccc4c3CCN2C[C@H]1[C@H](C)O`, 0.91% (inactive).
As for `Cc1ccc(-n2c(SCC(=O)Nc3ccc(S(=O)(=O)Nc4nccs4)cc3)nnc2-c2ccncc2)cc1`, the activation is -0.9% (inactive).
In the case of `CC(OC(=O)CNC(=O)c1ccco1)C(=O)Nc1ccc(Cl)cn1` (configuration not stated), the activation was 1.56% (inactive).

The values are drawn from PubChem BioAssay AID687014 (The Scripps Research Institute Molecular Screening Center, 2013).
